# PubChem BioAssay AID435005 (Broad Institute, 2010)
# Values joined by “and” are separate entries in the source; they are usually repeats but may differ in a detail not shown here. Equal entries are not always repeated. The whole screen tested about 300,000 compounds, of which about 2,400 (0.8%) were called active.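 The calls were made as follows: active = Every replicate reaches about 75%, or at least half do and their mean reaches it too (limit read from the data); inconclusive = At least half of replicates reach the limit but their mean does not; inactive = Under half of replicates reach the limit.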 The sample as a whole holds a higher share of actives than the screen did. Some structures have more than one record in an assay (separate samples or runs), and their calls can disagree.
# Assay: inhibitors of cytokine-induced beta cell apoptosis, primary screen, luminescence (AID 435005);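 also: 0% = cytokine-treated negative control wells and 100% = positive control rescue; higher means more ATP so stronger rescue from cytokine killing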
# Conditions: INS-1E cytokine-induced death, ATP luminescence, 48 h; stronger effect = higher value; percent of positive-control rescue, neutral wells zero; concentration not given here
row,SMILES,protection from apoptosis
1,C=CCC1(CC=C)CCCN1C(=O)c1cc(COc2ccc(-n3cncn3)cc2)on1,104% (active)
2,CCn1nc(C(=O)Nc2ccc(N3CCOCC3)cc2)c2ccccc2c1=O,-0.317% (inactive)
3,COc1ccc(OC)c(-c2csc(NC(=O)COC(=O)C3CC3)n2)c1,-4.15% (inactive)
4,c1ccc(CN2CCC(N=C3NN=C(c4ccc5c(c4)OCCO5)CS3)CC2)cc1,-0.528% (inactive)
5,O=C(CNC(=O)c1ccccc1F)OCC(=O)c1c[nH]c2ccccc12,-14.7% (inactive)
6,Cc1ccc(-n2ncc3c2CCCC3NC(=O)c2cnccn2)cc1C (configuration not stated),2.44% (inactive)
7,NC(=O)CSc1c[nH]c2ccccc12,0.633% (inactive)
8,COc1ccc(C2(c3ccc(OC)cc3)NC(=O)N(CC(=O)Nc3cc(C)on3)C2=O)cc1,-3.35% (inactive)
9,COc1ccccc1NC(=O)CCCc1c[nH]c2ccccc12,6.21% (inactive)
10,Cc1ccc(CNC(=O)COC(=O)C2CCC2)cc1,-16.3% (inactive)
11,CC(C)(C)C(=O)Nc1ccc(C(=O)N/N=C/c2ccccc2OC(=O)c2ccc(Cl)cc2Cl)cc1,87.8% (active)
12,COc1ccc(S(=O)(=O)N(C)C[C@H]2Oc3c(NC(=O)Nc4ccc5c(c4)OCO5)cccc3C(=O)N([C@H](C)CO)C[C@@H]2C)cc1,2.68% (inactive)
13,O=C(NCCc1ccco1)c1ccc(OCc2cn3ccccc3n2)cc1,1.94% (inactive)
14,COc1ccc(S(=O)(=O)N2CCCCC2)cc1NC(=O)COc1ccccc1,3.1% (inactive)
15,Cc1c(Cl)c([N+](=O)[O-])nn1CCCC(=O)Nc1cc(Cl)ccc1Cl,5.23% (inactive)
16,COc1cccc(/C=N/Nc2ccc(Cl)nn2)c1,0.496% (inactive)
17,Cc1cccc2nc(CSc3nc4[nH]ncc4c(=O)n3-c3cccc(Cl)c3)cc(=O)n12,92.7% (active)
18,O=S(=O)(O)Oc1c[nH]c2ccccc12,95.8% (active)
19,COc1cccc(CC(=O)Nc2nc(-c3ccc(OC)c(OC)c3)cs2)c1,-4.99% (inactive)
20,CCOC(=O)/C(=C\c1ccc([N+](=O)[O-])cc1)C(=O)c1cc(C(C)=O)c(Nc2ccccc2)s1,107% (active)
21,CCn1ccnc1CN(C)C(=O)c1cc(COc2ccc(-n3cncn3)cc2)on1,-3.2% (inactive)
22,O=C(NCCc1ccc(C(F)(F)F)cc1)c1ccc2c(c1)OCO2,5.32% (inactive)

row,SMILES,protection from apoptosis
1,Cc1ccc(S(=O)(=O)NC(=O)Nc2nc(-c3ccc(F)c(F)c3)cs2)cc1,-25.4% (inactive)
2,Cc1ccc(SCc2c(C(=O)N/N=C/c3cccnc3)nnn2-c2nonc2N)cc1,-3.56% (inactive)
3,Cc1ccc(C(=O)Nc2ccccc2-c2ccccc2)cc1S(=O)(=O)Nc1ccccc1,12.9% (inactive)
4,CCCCCCCCCCOC(=O)Cn1c(COc2cccc(OC)c2)[n+](C)c2ccccc21,109% (active)
5,COCCCNC(=O)CC1C[C@H](C(=O)N2CCCCC2)[C@@]2(CCc3ccccc3)c3[nH]c4ccccc4c3CCN2C1=O (some centres not stated),-3.93% (inactive)
6,Cc1ccc(NS(=O)(=O)c2ccc(C(C)C)cc2)cc1S(=O)(=O)N1CCOCC1,4.91% (inactive)
7,COc1ccc(S(=O)(=O)N2CCCCCC2)cc1NC(=O)Cc1ccc(OC)c(OC)c1,-0.791% (inactive)
8,COc1ccc(CCNC(=O)COC(=O)c2cnc(Cl)c(Cl)c2)cc1,-3.76% (inactive)
9,Cc1ccc(SCc2c(C(=O)N/N=C/C3CC=CCC3)nnn2-c2nonc2N)cc1 (configuration not stated),-2.44% (inactive)
10,COc1cc2cc(C(=O)N/N=C/c3cccc(OC)c3OC)[nH]c2cc1OC,0.139% (inactive)
11,CCc1ccc(-n2c(SCc3cc(=O)n4cc(Br)ccc4n3)nc3[nH]ncc3c2=O)cc1,16.3% (inactive)
12,COc1cccc2c(N/N=C/c3ccco3)cc(C)nc12,0.451% (inactive)
13,O=C(Nc1ccccc1Cl)/C(Cl)=C(\Cl)S(=O)c1ccccc1 (configuration not stated),123% (active)
14,Cc1ccc(Nc2ccccc2N)cc1,-7.56% (inactive)
15,CCOC(=O)c1ccc(NC(=O)c2cccnc2)cc1,112% (active)
16,COc1ccc(C)cc1S(=O)(=O)N1CCN(S(=O)(=O)c2cc(C(=O)O)ccc2C)CC1,-3.1% (inactive)
17,Cc1ccc(C)c(S(=O)(=O)N2CCN(C(=O)Nc3ccccc3)CC2)c1,-4.43% (inactive)
18,C=CCC[C@H](Cc1ccc(F)cc1)C(=O)OC[C@@H](NC(=O)[C@@H](CC=C)CC(=O)N[C@H](CO)Cc1ccccc1)C(C)(C)C,5.28% (inactive)
19,COc1cccc(NC(=O)NCc2ccc(F)cc2)c1,-3.25% (inactive)
20,C/C(=N\NC(=O)Cc1ccc(Br)cc1)c1cccnc1,-3.84% (inactive)
21,CCOC(=O)c1ccccc1C(=O)N1CCOCCOCCOCC1,0.0542% (inactive)
22,Clc1ccc(CN2CCN(/N=C/c3cccnc3)CC2)cc1,-0.218% (inactive)

row,SMILES,protection from apoptosis
1,N/C(=N\OC(=O)Nc1ccc(Cl)c(Cl)c1)c1ncc(C(F)(F)F)cc1Cl,-13.2% (inactive)
2,COc1ccc(S(=O)(=O)N2CCN(CC(=O)N3CCOCC3)CC2)cc1OC,-2.22% (inactive)
3,CN(c1ccccc1)S(=O)(=O)c1cc(C(=O)N2CCN(c3ncccn3)CC2)ccc1Cl,-2.6% (inactive)
4,CC(=O)Nc1ccc(S(=O)(=O)NCCC(=O)N2CCN(c3ccccc3Cl)CC2)cc1,4.22% (inactive)
5,O=C(N/N=C/c1ccc(OC(=O)c2ccccc2Cl)cc1)c1ccc(O)cc1,-1.66% (inactive)
6,COc1cccc(NC(=O)COC(=O)c2ccc3ccccc3n2)c1,-5.49% (inactive)
7,CCOc1ccc(NC(=O)c2ccccc2NS(C)(=O)=O)cc1,0.287% (inactive)
8,CCn1c(=N)n(CC(=O)c2cccc(OC)c2)c2ccccc21,-5.87% (inactive)
9,Cc1ccc(C(=O)Nc2ccn(C)n2)cc1,-7% (inactive)
10,O=C(NCCc1ccccc1)C1CCN(S(=O)(=O)c2ccc(Br)s2)CC1,2.68% (inactive)
11,Cc1ccc(-c2nn(-c3ccccc3)cc2C(=O)NC2CCC(O)CC2)cc1 (configuration not stated),1.53% (inactive)
12,CCOC(=O)C1CCN(CC(=O)Nc2ccc(OC)c(S(=O)(=O)N3CCCCC3)c2)CC1,0.731% (inactive)
13,Cc1cc(C)n(-c2c(F)c(F)c(COC(=O)c3ccccc3)c(F)c2F)n1,3.67% (inactive)
14,N#Cc1cccc(NC(=O)C2CCCN(C(=O)c3ccc(Cl)cc3)C2)c1 (configuration not stated),0.765% (inactive)
15,Oc1c(CN2CCCC2)cc(COCc2ccccc2)c2cccnc12,73% (inactive)
16,Cc1c(Cl)c([N+](=O)[O-])nn1Cc1ccc(C(=O)N/N=C\c2cc(Cl)ccc2O)o1,89.7% (active)
17,COc1ccc(Cc2nnc(N/N=C/c3ccccc3O)[nH]c2=O)cc1OC,85.2% (active)
18,CCCCCCc1cc2cc(-c3nnc(-c4ccccc4)o3)c(=O)oc2cc1O,119% (active)
19,O=C(Cc1ccc(Cl)c(Cl)c1)Nc1ccc(SC(F)F)cc1,-2.99% (inactive)
20,O=C(Nc1nnc(-c2ccccc2)o1)c1cccc(S(=O)(=O)N2CCOCC2)c1,5.19% (inactive)
21,O=C(CNC(=O)c1n[nH]c2ccccc12)Nc1cc(Cl)ccc1Cl,-6.41% (inactive)
22,Cc1ccc(C(=O)C[n+]2cc(-c3ccccc3)n3c2CCCCC3)cc1,80.4% (active) and 69.5% (inactive)

row,SMILES,protection from apoptosis
1,COc1ccc(CNC(=O)COC(=O)C(CCSC)N2C(=O)c3ccccc3C2=O)cc1 (configuration not stated),-1.57% (inactive)
2,COc1cccc(OCc2cc(C(=O)N3CCN(C(=O)c4ccco4)CC3)no2)c1,-1.9% (inactive)
3,COc1ccc(S(=O)(=O)Nc2cccc3c2O[C@H](CN(C)S(=O)(=O)c2ccc(OC)cc2)[C@@H](C)CN([C@H](C)CO)C3=O)cc1,-7.76% (inactive)
4,Cc1cccc(NC(=S)Nc2ccc3cn[nH]c3c2)c1,124% (active)
5,Cc1ccc(Nc2c3c(nc4ccccc24)CCC3)cc1,82.4% (active)
6,Cc1cccc(NC(=O)Nc2cccc(Oc3c(F)c(F)c(F)c(F)c3F)c2)c1,99.2% (active)
7,CCOc1ccc2nc(NC(=O)c3cc([N+](=O)[O-])ccc3N3CCOCC3)sc2c1,32.1% (inactive)
8,COc1ccc(NC(=O)N(C)C[C@H]2Oc3ccc(NC(=O)C4CC4)cc3C(=O)N([C@H](C)CO)C[C@@H]2C)cc1,-3.33% (inactive)
9,CN1CCN(c2nc3c(c(=O)[nH]c(=O)n3C)n2Cc2cccc3ccccc23)CC1,2.14% (inactive)
10,COc1ccc(C(=O)NC2CCCc3c2cnn3-c2cccc(C)c2C)c(OC)n1 (configuration not stated),32.4% (inactive)
11,CN(c1ccccc1)S(=O)(=O)c1ccc(C(=O)N2CCN(c3ccccc3Cl)CC2)cc1,3.55% (inactive)
12,CC(NC(=O)COC(=O)c1ccc2ccccc2n1)c1ccccc1 (configuration not stated),-4.86% (inactive)
13,COc1ccc(CCNC(=O)/C(C#N)=C2\N=C(NC(=O)c3cccs3)c3ccccc32)cc1,-2.09% (inactive)
14,CN(C)CCNC(=O)c1[nH]nc2c1CCc1ccccc1-2,-8.17% (inactive)
15,COc1ccccc1-c1sc2ccccc2c1C#CC1(O)CCCCC1,-12% (inactive)
16,COc1cccc(/C=N/Nc2ncc(C(F)(F)F)cc2Cl)c1O,131% (active)
17,CCCCCCCCCCOC(=O)Cn1c(COc2ccc(C)cc2)[n+](C)c2ccccc21,112% (active)
18,CC1O[C@H](OC2C(COC3OC(CO)C(O)[C@H](O)C3O)OC(OC3CC[C@]4(C)C(CC[C@@]5(C)[C@@H]4C=C[C@]46OC[C@@]7(CCC(C)(C)C[C@H]74)C(O)C[C@@]56C)C3(C)C)C(O)C2O)C(O)C(O)C1O (some centres not stated),-6.92% (inactive)
19,Cc1ccccc1NC(=O)CSC(=O)c1ccccc1,-2.98% (inactive)
20,CN(C)c1nc(Nc2ccc(Cl)c(Cl)c2)nc(N(C)C)n1,2.44% (inactive)
21,COC(=O)c1c(NC(=O)COc2ccc(Cl)cc2Cl)sc2c1CC(C)(C)NC2(C)C,114% (active)
